According to PubChem BioAssay (EPA / NIEHS):
Active and inactive are the calls of the source. The calls were made as follows: active = hit-call score of the fitted dose curve at least 0.9, where 1 is the maximum; inactive = score below 0.9.

Read-out: not listed separately
Test: BSK_KF3CT_SRB: Viability Assessment in the BioMAP Diversity Plus: KF3CT Assay (AID 2283069);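 also: total protein by sulforhodamine B staining as a cytotoxicity measure; read 24 h after compound addition; fitted for both signal gain and loss against DMSO baseline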
Settings: primary human keratinocytes with fibroblasts
Procedure, shortened: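 SRB read-out at 560 nm (0.1% stain, TCA-fixed cells) gauges overt cytotoxicity in a human skin keratinocyte–fibroblast co-culture 24 h post-dosing. Signal change was fitted bidirectionally relative to DMSO control.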

SMILES	AC50	outcome
COc1cccc(-c2ccc(/C=C\CN3CCCCCC3)cc2Cl)c1	30.6 µM (active)	–
O=C(OC[C@H]1O[C@@H](OC(=O)c2cc(O)c(O)c(OC(=O)c3cc(O)c(O)c(O)c3)c2)[C@H](OC(=O)c2cc(O)c(O)c(OC(=O)c3cc(O)c(O)c(O)c3)c2)[C@@H](OC(=O)c2cc(O)c(O)c(OC(=O)c3cc(O)c(O)c(O)c3)c2)[C@@H]1OC(=O)c1cc(O)c(O)c(OC(=O)c2cc(O)c(O)c(O)c2)c1)c1cc(O)c(O)c(OC(=O)c2cc(O)c(O)c(O)c2)c1	–	inactive
Clc1nc(Cl)c(Cl)c(Cl)c1Cl	–	inactive
COc1ccc(/C=C/S(=O)(=O)NC(=O)c2ccc(C)cc2Cl)cc1	–	inactive
COC(=O)CC(=O)OC	–	inactive
O=c1[nH]c2ccc(S(=O)CCN3CCC(Cc4ccc(F)cc4)CC3)cc2o1 (stereo unspecified)	–	inactive
CC[C@H](C)C(=O)O[C@H]1C[C@@H](C)C=C2C=C[C@H](C)[C@H](CC[C@@H]3C[C@@H](O)CC(=O)O3)[C@H]21	31.7 µM (active)	–
Cc1c(-c2cccnc2)c2ccccc2n1CCCCC(=O)O	–	inactive

Read-out: Interleukin-1 alpha (IL1a), IL1A (gene 3552)
Test: BSK_KF3CT_IL1a: BioMAP Diversity Plus: KF3CT Assay for Interleukin-1 alpha (IL1a) Biomarker Activity (AID 2283070)
Settings: primary human keratinocytes with fibroblasts; actives raise or lower the signal
Procedure, shortened: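 Primary skin co-culture (keratinocytes, foreskin fibroblasts), 24 h exposure; ELISA for IL-1a; bidirectional curve fit vs DMSO.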

SMILES	AC50	outcome
CCCCCCc1ccc(O)cc1O	30.3 µM (active)	–
Nc1nc2ncc(CNc3ccc(C(=O)N[C@@H](CCC(=O)O)C(=O)O)cc3)nc2c(=O)[nH]1	–	inactive
C=CC(=C)CCC=C(C)C	–	inactive
O=C1OC(=O)C2C3C=CC(C3)C12 (stereo unspecified)	–	inactive
CCOCCOCCOCCO	–	inactive
CCCC(=O)OCC	–	inactive
CCCCCCCCCCCCc1ccccc1	–	inactive
O=P(OC(CCl)CCl)(OC(CCl)CCl)OC(CCl)CCl	–	inactive
CC(C)CCCCCCOC(=O)c1ccc(C(=O)OCCCCCCC(C)C)c(C(=O)OCCCCCCC(C)C)c1	–	inactive
O=C(O)CCN(C1(C(=O)NO)CCCC1)S(=O)(=O)c1ccc(Oc2ccc(F)cc2)cc1	–	inactive
O=C(OC[C@H]1O[C@@H](OC(=O)c2cc(O)c(O)c(OC(=O)c3cc(O)c(O)c(O)c3)c2)[C@H](OC(=O)c2cc(O)c(O)c(OC(=O)c3cc(O)c(O)c(O)c3)c2)[C@@H](OC(=O)c2cc(O)c(O)c(OC(=O)c3cc(O)c(O)c(O)c3)c2)[C@@H]1OC(=O)c1cc(O)c(O)c(OC(=O)c2cc(O)c(O)c(O)c2)c1)c1cc(O)c(O)c(OC(=O)c2cc(O)c(O)c(O)c2)c1	6.1 µM (active)	–
COC(=O)CC(=O)OC	–	inactive
Cc1c(-c2cccnc2)c2ccccc2n1CCCCC(=O)O	–	inactive
